The supplement of paper PMC4022240
± gives the standard deviation.

T1: HaloTag-ATRX ADD domain (163-292)
T1 chain: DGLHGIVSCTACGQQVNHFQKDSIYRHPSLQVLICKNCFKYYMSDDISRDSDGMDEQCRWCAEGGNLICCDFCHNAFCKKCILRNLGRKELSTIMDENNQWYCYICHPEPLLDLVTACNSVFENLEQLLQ


Experiments:
Test in all cases: peptide microarray binding signal (635 nm), min-max normalized on array (fraction of array maximum); higher = stronger binding
Settings in all cases: peptide region: Unmod H2A variant
[1] = target: T1, HaloTag-ATRX ADD domain (163-292)
Procedure, shortened: (§1)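 Two probe formats were used for 1 h at 4°C: biotin-labelled HaloTag reader fusions (10 nM to 1 μM) with streptavidin-Alexa Fluor 647, and rabbit histone antibodies (1:10,000 to 1:2,000) with anti-rabbit Alexa 647. Both were applied to nitrocellulose arrays of histone 13-mer peptide–cellulose conjugates printed in triplicate with a Cy3 tracer and blocked overnight at 4°C. Signal was read at 635 nm and misprints at 532 nm on an Axon GenePix 4000B. Binding signal is expressed as the triplicate-spot mean intensity, min-max scaled for each library.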

[2] = target: HaloTag-ING2 PHD (mouse Ing2 200-280)
Procedure, shortened: as §1

[3] = target: anti-H3K4me3 antibody ab8580
Procedure, shortened: as §1

[4] = target: anti-H3K9me3 antibody ab8898
Procedure, shortened: as §1

[5] = binder concentration: 1:2,000 dilution
[6] = binder concentration: 1:10,000 dilution

Row | Binder | peptide microarray binding signal ([1]; binder concentration: 50 nM) | peptide microarray binding signal ([1]; binder concentration: 500 nM) | peptide microarray binding signal ([2]; binder concentration: 10 nM) | peptide microarray binding signal ([2]; binder concentration: 100 nM) | peptide microarray binding signal [3, 5] | peptide microarray binding signal [3, 6] | peptide microarray binding signal [4, 5] | peptide microarray binding signal [4, 6]
1 | RAKSKSRSSRAGL [Unmod H2A variant R A K S K S R S S R A G L] | 0.0102 ± 0.0014 | 0.00576 ± 0.0015 | 0.00645 ± 0.0004 | 0.0116 ± 0.0028 | 0.000472 ± 4.5e-05 | 0.00165 ± 3.2e-05 | 0.0005588 ± 5.2e-06 | 0.00127 ± 2.5e-05
2 | GNASRDNKKTRII [Unmod H2A variant G N A S R D N K K T R I I] | 0.0142 ± 0.00075 | 0.00895 ± 0.0037 | 0.0031 ± 0.00011 | 0.00673 ± 0.00046 | 0.000396 ± 2.5e-05 | 0.0012 ± 4.3e-05 | 0.000272 ± 4.9e-06 | 0.00075 ± 7.9e-06
3 | QGGKARAKAKTRS [Unmod H2A variant Q G G K A R A K A K T R S] | 0.00784 ± 0.00021 | 0.0153 ± 0.0011 | 0.00298 ± 0.00012 | 0.00496 ± 0.00036 | 0.00125 ± 0.00024 | 0.000685 ± 7.2e-06 | 0.000408 ± 1.4e-05 | 0.000404 ± 4.4e-06
4 | LAAVLEYLTAEIL [Unmod H2A variant L A A V L E Y L T A E I L] | 0.0089 ± 0.00038 | 0.00462 ± 0.00017 | 0.00215 ± 4.5e-05 | 0.00184 ± 0.00015 | 0.00238 ± 0.0001 | 0.000913 ± 1.6e-05 | 0.0003775 ± 3.7e-06 | 0.00075 ± 7.9e-06
5 | DNKKTRIIPRHLQ [Unmod H2A variant D N K K T R I I P R H L Q] | 0.0223 ± 0.0044 | 0.0112 ± 0.0059 | 0.00245 ± 9.1e-05 | 0.0078 ± 0.0012 | 0.000472 ± 9.6e-05 | 0.00183 ± 0.00033 | 0.000317 ± 2.5e-05 | 0.000923 ± 7.7e-05
6 | AGLQFPVGRVHRL [Unmod H2A variant A G L Q F P V G R V H R L] | 0.0745 ± 0.019 | 0.0998 ± 0.058 | 0.0252 ± 0.0093 | 0.0507 ± 0.015 | 0.00176 ± 0.00047 | 0.00793 ± 0.00092 | 0.00307 ± 0.00038 | 0.00542 ± 0.00044
7 | RAKAKSRSSRAGL [Unmod H2A variant R A K A K S R S S R A G L] | 0.00771 ± 0.00081 | 0.0133 ± 0.001 | 0.00615 ± 0.00015 | 0.0141 ± 0.0012 | 0.000868 ± 0.00013 | 0.0012 ± 1.2e-05 | 0.0004379 ± 4.2e-06 | 0.00098 ± 1.7e-05
8 | KGNYAERVGAGAP [Unmod H2A variant K G N Y A E R V G A G A P] | 0.0103 ± 0.00041 | 0.0165 ± 0.00062 | 0.0105 ± 0.0025 | 0.034 ± 0.0024 | 0.00546 ± 0.001 | 0.00171 ± 6.5e-05 | 0.00116 ± 9.3e-05 | 0.00075 ± 2.1e-05
9 | KGNYSERVGAGAP [Unmod H2A variant K G N Y S E R V G A G A P] | 0.019 ± 0.0052 | 0.0303 ± 0.012 | 0.00692 ± 0.0004 | 0.0104 ± 0.0025 | 0.00799 ± 0.00061 | 0.00223 ± 0.00022 | 0.00116 ± 9.9e-05 | 0.00115 ± 5.3e-05
10 | GAGAPVYMAAVLE [Unmod H2A variant G A G A P V Y M A A V L E] | 0.0137 ± 0.00082 | 0.0173 ± 0.0023 | 0.0083 ± 0.0011 | 0.0205 ± 0.0014 | 0.00425 ± 0.00061 | 0.0016 ± 0.00012 | 0.000846 ± 4.3e-05 | 0.00144 ± 3.7e-05
11 | GAGAPVYLAAVLE [Unmod H2A variant G A G A P V Y L A A V L E] | 0.0133 ± 0.00042 | 0.00505 ± 0.0014 | 0.0031 ± 0.00049 | 0.0137 ± 0.00099 | 0.000189 ± 8.9e-06 | 0.0016 ± 2.7e-05 | 0.000423 ± 1.1e-05 | 0.00104 ± 2.8e-05
12 | RSSRAGLQFPVGR [Unmod H2A variant R S S R A G L Q F P V G R] | 0.0275 ± 0.0053 | 0.0768 ± 0.0024 | 0.0177 ± 0.0021 | 0.0277 ± 0.0034 | 0.00311 ± 0.00055 | 0.00148 ± 3.8e-05 | 0.0008004 ± 6.8e-06 | 0.0011 ± 2.2e-05
13 | GNAARDNKKTRII [Unmod H2A variant G N A A R D N K K T R I I] | 0.0155 ± 0.0014 | 0.0214 ± 0.0004 | 0.003223 ± 1.8e-05 | 0.0051 ± 0.00053 | 0.00162 ± 0.0002 | 0.000799 ± 8.3e-06 | 0.000362 ± 6.3e-06 | 0.000577 ± 6.2e-06
14 | MAAVLEYLTAEIL [Unmod H2A variant M A A V L E Y L T A E I L] | 0.0107 ± 0.00027 | 0.00667 ± 0.00052 | 0.00173 ± 2.1e-05 | 0.000992 ± 2.8e-05 | 0.00829 ± 0.0044 | 0.00217 ± 3.9e-05 | 0.000529 ± 1.3e-05 | 0.00075 ± 1.6e-05
15 | YLTAEILELAGNA [Unmod H2A variant Y L T A E I L E L A G N A] | 0.0171 ± 0.0047 | 0.00443 ± 0.0022 | 0.00203 ± 0.00013 | 0.00149 ± 4.1e-05 | 0.000717 ± 0.00017 | 0.00126 | 0.000664 ± 3.6e-05 | 0.00196 ± 0.00018
16 | ILELAGNASRDNK [Unmod H2A variant I L E L A G N A S R D N K] | 0.0191 ± 0.0013 | 0.04029 ± 0.00036 | 0.00734 ± 0.00031 | 0.0487 ± 0.0018 | 0.0164 ± 0.0026 | 0.00354 ± 0.00017 | 0.00523 ± 0.00098 | 0.00536 ± 0.0001
17 | RAKAKTRSSRAGL [Unmod H2A variant R A K A K T R S S R A G L] | 0.0117 ± 0.00045 | 0.0611 ± 0.039 | 0.00531 ± 0.00038 | 0.0242 ± 0.0082 | 0.00328 ± 0.00034 | 0.00165 ± 3.2e-05 | 0.000966 ± 0.00011 | 0.0011 ± 1.1e-05
18 | KGNYAERIGAGAP [Unmod H2A variant K G N Y A E R I G A G A P] | 0.0345 ± 0.0048 | 0.0994 ± 0.0054 | 0.0206 ± 0.00047 | 0.0279 ± 0.0038 | 0.00668 ± 0.0046 | 0.00953 ± 0.0009 | 0.005421 ± 1.8e-05 | 0.00611 ± 0.0016
19 | AGLQFPVGRIHRL [Unmod H2A variant A G L Q F P V G R I H R L] | 0.0361 ± 0.0039 | 0.0377 ± 0.0043 | 0.0334 ± 0.0037 | 0.0514 ± 0.0061 | 0.00361 ± 0.0021 | 0.00628 ± 0.00018 | 0.00281 ± 0.00024 | 0.00686 ± 0.00042
20 | ILELAGNAARDNK [Unmod H2A variant I L E L A G N A A R D N K] | 0.048 ± 0.0046 | 0.0752 ± 0.011 | 0.0242 ± 0.0025 | 0.0721 ± 0.0091 | 0.0104 ± 0.0051 | 0.015 ± 0.0031 | 0.00921 ± 0.0019 | 0.0132 ± 0.0022
